From PubChem BioAssay (EPA / NIEHS) come the findings set out here.

Molecules are shown by their SMILES. Calls of active or inactive are those of the source. The calls were made as follows: active = hit-call score of the fitted dose curve at least 0.9, where 1 is the maximum; inactive = score below 0.9.

Read-out in assay [1]: Vascular cell adhesion molecule 1 (VCAM1), VCAM1 (gene 7412)
As to the kind of experiment: BSK_4H_VCAM1: BioMAP Diversity Plus: 4H Assay for Vascular cell adhesion molecule 1 (VCAM1) Biomarker Activity (AID 2283033).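 As to outcome: cell-surface VCAM-1 protein measured by ELISA.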 As to conditions: primary human endothelial cells (HUVEC); actives raise or lower the signal. An outline of the steps: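 Primary human umbilical vein endothelial cells were exposed to chemicals for 24 h, after which VCAM-1 was quantified by ELISA. Responses were fitted bidirectionally against DMSO as negative control and activity baseline.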

Read-out in assay [2]: Interferon-gamma inducible Protein 10 (IP10), CXCL10 (gene 3627)
As to the kind of experiment: BSK_BE3C_IP10: BioMAP Diversity Plus: BE3C Assay for Interferon-gamma inducible Protein 10 (IP10) Biomarker Activity (AID 2283034). As to conditions: primary human bronchial epithelial cells; actives raise or lower the signal. An outline of the steps: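 Human primary bronchial epithelial cells were exposed to chemicals for 24 hours, after which IP-10 levels were measured by ELISA. Data were fitted bidirectionally against DMSO, which served as the negative control and activity baseline.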

Read-out in assay [3]: Monokine induced gamma interferon (MIG), CXCL9 (gene 4283)
As to the kind of experiment: BSK_BE3C_MIG: BioMAP Diversity Plus: BE3C Assay for Monokine induced gamma interferon (MIG) Biomarker Activity (AID 2283035).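 As to outcome: MIG protein measured by ELISA in BE3C cultures after 24 h of dosing.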 As to conditions: primary human bronchial epithelial cells; actives raise or lower the signal. The method, boiled down:
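ELISA read-out of MIG in human lung bronchial epithelial primary cultures, 24 h post-dosing. Bidirectional curve fit vs DMSO baseline.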

Read-out in assay [4]: Transforming growth factor beta 1 (TGFb1), TGFB1 (gene 7040)
As to the kind of experiment: BSK_BE3C_TGFb1: BioMAP Diversity Plus: BE3C Assay for Transforming growth factor beta 1 (TGFb1) Biomarker Activity (AID 2283036). To be noted: primary human bronchial epithelial cells; actives raise or lower the signal. The method, boiled down:
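Human primary bronchial epithelial cells (BE3C system) were dosed with chemical and TGF-b1 levels measured by ELISA at 24 h. Activity was fitted bidirectionally relative to DMSO negative control as baseline.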

Read-out in assay [5]: Plasminogen activator inhibitor-1 (PAI1), SERPINE1 (gene 5054)
Briefly: BSK_BE3C_PAI1: BioMAP Diversity Plus: BE3C Assay for Plasminogen activator inhibitor-1 (PAI1) Biomarker Activity (AID 2283037). To be noted: primary human bronchial epithelial cells; actives raise or lower the signal. An outline of the steps: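 Human primary bronchial epithelial cells were exposed to chemical for 24 h, then PAI-1 was quantified by ELISA. Activity was fitted bidirectionally relative to the DMSO negative control baseline.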

Read-out in assay [6]: urokinase plasminogen activator (uPA), PLAU (gene 5328)
As to the kind of experiment: BSK_BE3C_uPA: BioMAP Diversity Plus: BE3C Assay for urokinase plasminogen activator (uPA) Biomarker Activity (AID 2283038).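 As to outcome: uPA protein level quantified by ELISA in cell cultures; uPA read one day after compound addition.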 As to conditions: primary human bronchial epithelial cells; actives raise or lower the signal. The method, boiled down: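 Bronchial epithelial cells (human, primary); chemical 24 h; uPA by ELISA; bidirectional fit vs DMSO. SRB (0.1%, after 10% TCA fixation, 560 nm) in parallel cultures for cytotoxicity.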

Read-out in assay [7]: Urokinase-type plasminogen activator receptor (uPAR), PLAUR (gene 5329)
Briefly: BSK_BE3C_uPAR: BioMAP Diversity Plus: BE3C Assay for Urokinase-type plasminogen activator receptor (uPAR) Biomarker Activity (AID 2283039).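 As to outcome: cells exposed to compound for one day before measurement.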 As to conditions: primary human bronchial epithelial cells; actives raise or lower the signal. The method, boiled down: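 Primary human bronchial epithelial cells were dosed with chemical and harvested 24 h later; uPAR was quantified by ELISA. Activity was fitted bidirectionally against DMSO as negative control and baseline.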

Read-out in assay [8]: Interleukin-6 (IL6), IL6 (gene 3569)
As to the kind of experiment: BSK_CASM3C_IL6: BioMAP Diversity Plus: CASM3C Assay for Interleukin-6 (IL6) Biomarker Activity for (AID 2283040). To be noted: primary human coronary artery smooth muscle cells; actives raise or lower the signal.

Read-out in assay [9]: Tissue plasminogen activator (tPA), PLAT (gene 5327)
As to the kind of experiment: BSK_BE3C_tPA: BioMAP Diversity Plus: BE3C Assay for Tissue plasminogen activator (tPA) Biomarker Activity (AID 2283041).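 As to outcome: tPA level quantified by ELISA one day after compound addition.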 To be noted: primary human bronchial epithelial cells; actives raise or lower the signal. An outline of the steps: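 Human primary bronchial epithelial cells were dosed with chemical and tPA biomarker levels measured by ELISA 24 hours later. Activity was fitted bidirectionally against DMSO as negative control and baseline.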

Read-out in assay [10]: Interleukin-8 (IL8), CXCL8 (gene 3576)
Briefly: BSK_CASM3C_IL8: BioMAP Diversity Plus: CASM3C Assay for Interleukin-8 (IL8) Biomarker Activity (AID 2283042).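 Also: IL-8 protein level quantified by ELISA.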 To be noted: primary human coronary artery smooth muscle cells; actives raise or lower the signal.

Read-out in assay [11]: Human Leukocyte Antigen - DR isotype (HLADR), HLA-DRA (gene 3122)
As to the kind of experiment: BSK_CASM3C_HLADR: BioMAP Diversity Plus: CASM3C Assay for Human Leukocyte Antigen - DR isotype (HLADR) Biomarker Activity (AID 2283043).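 Also: cell-surface HLA-DR protein level quantified by ELISA.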 As to conditions: primary human coronary artery smooth muscle cells; actives raise or lower the signal.

Read-out in assay [12]: Macrophage colony-stimulating factor (MCSF), CSF1 (gene 1435)
As to the kind of experiment: BSK_CASM3C_MCSF: BioMAP Diversity Plus: CASM3C Assay for Macrophage colony-stimulating factor (MCSF) Biomarker Activity (AID 2283044).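 Also: M-CSF protein amount quantified by ELISA after 24 h exposure.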 As to conditions: primary human coronary artery smooth muscle cells; actives raise or lower the signal.

Read-out in assay [13]: Low-density lipoprotein receptor (LDLR), LDLR (gene 3949)
Briefly: BSK_CASM3C_LDLR: BioMAP Diversity Plus: CASM3C Assay for Low-density lipoprotein receptor (LDLR) Biomarker Activity (AID 2283045).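 Also: LDLR protein level on the cell surface quantified by ELISA.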 To be noted: primary human coronary artery smooth muscle cells; actives raise or lower the signal.

Read-out in assay [14]: Monocyte Chemoattractant Protein-1 (MCP1), CCL2 (gene 6347)
As to the kind of experiment: BSK_CASM3C_MCP1: BioMAP Diversity Plus: CASM3C Assay for Monocyte Chemoattractant Protein-1 (MCP1) Biomarker Activity (AID 2283046).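 Also: MCP-1 level quantified by ELISA 24 h after dosing.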 To be noted: primary human coronary artery smooth muscle cells; actives raise or lower the signal.

Assay [15] in a line: BSK_CASM3C_Proliferation: Cell Proliferation Assessment in the BioMAP Diversity Plus: CASM3C Assay (AID 2283047).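 Also: sulforhodamine B total protein stain as relative cell number at 560 nm; sub-confluent cells exposed 48 h before staining; fitted both ways against DMSO so gain or loss of cell number.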 As to conditions: primary human coronary artery smooth muscle cells.
Read-out in assay [16]: Monokine induced gamma interferon (MIG), CXCL9 (gene 4283)
Briefly: BSK_CASM3C_MIG: BioMAP Diversity Plus: CASM3C Assay for Monokine induced gamma interferon (MIG) Biomarker Activity (AID 2283048). As to conditions: primary human coronary artery smooth muscle cells; actives raise or lower the signal.

Read-out in assay [17]: serum amyloid A (SAA), SAA1 (gene 6288)
Briefly: BSK_CASM3C_SAA: BioMAP Diversity Plus: CASM3C Assay for serum amyloid A (SAA) Biomarker Activity (AID 2283049).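 Also: SAA protein level quantified by ELISA.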 As to conditions: primary human coronary artery smooth muscle cells; actives raise or lower the signal.

Assay [18] in a line: BSK_CASM3C_SRB: Viability Assessment in the BioMAP Diversity Plus: CASM3C Assay (AID 2283050).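 Also: total protein by SRB staining as cytotoxicity measure in parallel cultures.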 As to conditions: primary human coronary artery smooth muscle cells.
Read-out in assay [19]: Thrombomodulin, THBD (gene 7056)
As to the kind of experiment: BSK_CASM3C_Thrombomodulin: BioMAP Diversity Plus: CASM3C Assay for Thrombomodulin Biomarker Activity (AID 2283051).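 Also: thrombomodulin protein level measured by ELISA 24 h after dosing.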 To be noted: primary human coronary artery smooth muscle cells; actives raise or lower the signal.

Read-out in assay [20]: Tissue Factor, F3 (gene 2152)
As to the kind of experiment: BSK_CASM3C_TissueFactor: BioMAP Diversity Plus: CASM3C Assay for Tissue Factor Biomarker Activity (AID 2283052).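 Also: cell surface tissue factor protein level read by ELISA.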 As to conditions: primary human coronary artery smooth muscle cells; actives raise or lower the signal.

Take `CC(C)(C)CC(C)(C)c1ccc(OCCOCC[N+](C)(C)Cc2ccccc2)cc1`: the concentration at half-maximal activity (AC50) (in general, the concentration giving half of the maximal activity seen) in [1] was 7.35 µM (active); in [2] it was 8.05 µM (active); in assay [3] it was 8.97 µM (active); in assay [5], 0.992 µM (active); in [6], 5 µM (active); in assay [7], 3.16 µM (active). The AC50 in assay [8] is 8 µM (active); in assay [10] it was 7.3 µM (active); in assay [11] it was 6.1 µM (active); in [12] it was 7.89 µM (active); in [13], 8.21 µM (active); in [14], 8.03 µM (active). Moreover, the AC50 was 7.66 µM (active) in assay [15]; 9.51 µM (active) in assay [16]; 5 µM (active) in assay [17]; 7.54 µM (active) in assay [18]; 6.62 µM (active) in assay [19]; 5 µM (active) in assay [20]. Moreover, the outcome in assay [4] and in assay [9] was inactive.

`COc1ccc(CCN2CCC(Nc3nc4ccccc4n3Cc3ccc(F)cc3)CC2)cc1`: the AC50 was 0.0041 µM (active) in assay [1], 1.54 µM (active) in assay [13] and 8.02 µM (active) in [15]. In addition, the result in [2], in assay [3], in assay [4], in assay [5], in [6] and in assay [7] was inactive. Further, the outcome in [8], in assay [9], in assay [10], in assay [11], in assay [12] and in assay [14] was inactive. In addition, the result in assay [16], in [17], in assay [18], in assay [19] and in [20] was inactive.

In the case of `CC1(C)C2=CCCC(C)(C)[C@]23CC[C@H]1C3`, the result in assay [1], in [3], in assay [5], in assay [6], in assay [7] and in assay [10] was inactive. The outcome in assay [16] and in [19] was inactive. Moreover, the AC50 was 20 µM (active) in [2]; 20 µM (active) in [4]; 30.2 µM (active) in [8]; 31.5 µM (active) in assay [9]; 20 µM (active) in assay [11]; 32.7 µM (active) in assay [12]. The AC50 in assay [13] was 34.6 µM (active); in assay [14] it was 31.3 µM (active); in [15] it was 30.7 µM (active); in assay [17] it was 20 µM (active); in assay [18], 31.1 µM (active); in assay [20] it was 30.9 µM (active).

Regarding `c1ccc(Oc2ccccc2)cc1`, the AC50 in [1] was 28.8 µM (active). The outcome in [2], in assay [3], in [4], in [5], in [6] and in assay [7] was inactive. In addition, the result in [8], in [9], in assay [10], in assay [11], in assay [12] and in assay [13] was inactive. Also, the result in [14], in assay [15], in [16], in assay [17], in assay [18] and in assay [19] was inactive. Besides, in assay [20], the outcome was inactive.

In the case of `CC(C=O)Cc1ccc(C(C)(C)C)cc1` (stereo not given), the AC50 in [1] is 34.5 µM (active); in assay [2], 29.7 µM (active); in assay [8], 28.5 µM (active); in assay [9] it was 24.8 µM (active); in [11], 28.8 µM (active); in assay [12] it was 27.5 µM (active). For the same molecule, the AC50 is 30.6 µM (active) in [14]; 32.3 µM (active) in assay [15]; 30.7 µM (active) in [16]; 31.3 µM (active) in assay [18]; 20 µM (active) in [20]. Moreover, the result in [3], in assay [4], in assay [5], in assay [6], in assay [7] and in assay [10] was inactive. Also, the outcome in [13], in assay [17] and in assay [19] was inactive.

Take `CC(=O)c1c(C)c([N+](=O)[O-])c(C(C)(C)C)c([N+](=O)[O-])c1C`: the outcome in assay [1], in [2], in assay [3], in assay [4], in assay [5] and in assay [6] was inactive. For the same molecule, the outcome in assay [7], in [8], in assay [9], in assay [10], in [11] and in assay [12] was inactive. For the same molecule, the result in [13], in assay [14], in assay [15], in assay [16], in [17] and in [18] was inactive. The outcome in assay [19] and in [20] was inactive.
